The results in this text go back to PubChem BioAssay (EPA / NIEHS).

SMILES strings stand for the structures. “And” between values parts separate entries of the source, which are not always exact repeats. Equal entries are not always repeated. The source holds several records for some structures; these can differ, active in one and inactive in another. The source made the active and inactive calls. How the source made its calls: active means hit-call score of the fitted dose curve at least 0.9, where 1 is the maximum; inactive means score below 0.9.

Read-out in experiment [1]: Interleukin-6 (IL6), IL6 (gene 3569)
In words: BSK_CASM3C_IL6: BioMAP Diversity Plus: CASM3C Assay for Interleukin-6 (IL6) Biomarker Activity for (AID 2283040). Conditions: primary human coronary artery smooth muscle cells; actives raise or lower the signal.

Read-out in experiment [2]: Tissue plasminogen activator (tPA), PLAT (gene 5327)
The experiment in a line: BSK_BE3C_tPA: BioMAP Diversity Plus: BE3C Assay for Tissue plasminogen activator (tPA) Biomarker Activity (AID 2283041).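 On outcome: tPA level quantified by ELISA one day after compound addition.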 Conditions: primary human bronchial epithelial cells; actives raise or lower the signal. In a few lines: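 Gain- or loss-of-signal in tPA, measured by ELISA, derived by bidirectional fitting against DMSO. Cells: human primary bronchial epithelial; read at 24 h after chemical dosing.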

Read-out in experiment [3]: Interleukin-8 (IL8), CXCL8 (gene 3576)
In words: BSK_CASM3C_IL8: BioMAP Diversity Plus: CASM3C Assay for Interleukin-8 (IL8) Biomarker Activity (AID 2283042).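 Further: IL-8 protein level quantified by ELISA.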 Conditions: primary human coronary artery smooth muscle cells; actives raise or lower the signal.

Read-out in experiment [4]: Human Leukocyte Antigen - DR isotype (HLADR), HLA-DRA (gene 3122)
The experiment in a line: BSK_CASM3C_HLADR: BioMAP Diversity Plus: CASM3C Assay for Human Leukocyte Antigen - DR isotype (HLADR) Biomarker Activity (AID 2283043).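 Further: cell-surface HLA-DR protein level quantified by ELISA.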 The note with it: primary human coronary artery smooth muscle cells; actives raise or lower the signal.

Read-out in experiment [5]: Macrophage colony-stimulating factor (MCSF), CSF1 (gene 1435)
The experiment in a line: BSK_CASM3C_MCSF: BioMAP Diversity Plus: CASM3C Assay for Macrophage colony-stimulating factor (MCSF) Biomarker Activity (AID 2283044).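 Further: M-CSF protein amount quantified by ELISA after 24 h exposure.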 The note with it: primary human coronary artery smooth muscle cells; actives raise or lower the signal.

Read-out in experiment [6]: Low-density lipoprotein receptor (LDLR), LDLR (gene 3949)
The experiment in a line: BSK_CASM3C_LDLR: BioMAP Diversity Plus: CASM3C Assay for Low-density lipoprotein receptor (LDLR) Biomarker Activity (AID 2283045).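 Further: LDLR protein level on the cell surface quantified by ELISA.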 Conditions: primary human coronary artery smooth muscle cells; actives raise or lower the signal.

Read-out in experiment [7]: Monocyte Chemoattractant Protein-1 (MCP1), CCL2 (gene 6347)
The experiment in a line: BSK_CASM3C_MCP1: BioMAP Diversity Plus: CASM3C Assay for Monocyte Chemoattractant Protein-1 (MCP1) Biomarker Activity (AID 2283046).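 Further: MCP-1 level quantified by ELISA 24 h after dosing.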 The note with it: primary human coronary artery smooth muscle cells; actives raise or lower the signal.

Experiment [8] is described as follows: BSK_CASM3C_Proliferation: Cell Proliferation Assessment in the BioMAP Diversity Plus: CASM3C Assay (AID 2283047).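 Further: sulforhodamine B total protein stain as relative cell number at 560 nm; sub-confluent cells exposed 48 h before staining; fitted both ways against DMSO so gain or loss of cell number.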 Conditions: primary human coronary artery smooth muscle cells.
Read-out in experiment [9]: Monokine induced gamma interferon (MIG), CXCL9 (gene 4283)
In words: BSK_CASM3C_MIG: BioMAP Diversity Plus: CASM3C Assay for Monokine induced gamma interferon (MIG) Biomarker Activity (AID 2283048).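 Further: MIG protein level measured by ELISA.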 Conditions: primary human coronary artery smooth muscle cells; actives raise or lower the signal.

Read-out in experiment [10]: serum amyloid A (SAA), SAA1 (gene 6288)
The experiment in a line: BSK_CASM3C_SAA: BioMAP Diversity Plus: CASM3C Assay for serum amyloid A (SAA) Biomarker Activity (AID 2283049).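 Further: SAA protein level quantified by ELISA.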 Conditions: primary human coronary artery smooth muscle cells; actives raise or lower the signal.

Experiment [11] in a line: BSK_CASM3C_SRB: Viability Assessment in the BioMAP Diversity Plus: CASM3C Assay (AID 2283050).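 Further: total protein by SRB staining as cytotoxicity measure in parallel cultures; cells exposed to compound for 24 h.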 Conditions: primary human coronary artery smooth muscle cells.
Read-out in experiment [12]: Thrombomodulin, THBD (gene 7056)
In words: BSK_CASM3C_Thrombomodulin: BioMAP Diversity Plus: CASM3C Assay for Thrombomodulin Biomarker Activity (AID 2283051).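 Further: thrombomodulin protein level measured by ELISA 24 h after dosing.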 The note with it: primary human coronary artery smooth muscle cells; actives raise or lower the signal.

Read-out in experiment [13]: Tissue Factor, F3 (gene 2152)
The experiment in a line: BSK_CASM3C_TissueFactor: BioMAP Diversity Plus: CASM3C Assay for Tissue Factor Biomarker Activity (AID 2283052).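 Further: cell surface tissue factor protein level read by ELISA.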 The note with it: primary human coronary artery smooth muscle cells; actives raise or lower the signal.

Read-out in experiment [14]: Interferon-gamma inducible Protein 10 (IP10), CXCL10 (gene 3627)
The experiment in a line: BSK_hDFCGF_IP10: BioMAP Diversity Plus: hDFCGF Assay for Interferon-gamma inducible Protein 10 (IP10) Biomarker Activity (AID 2283053). The note with it: primary human foreskin fibroblasts; actives raise or lower the signal. In a few lines: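 Cells: human dermal foreskin fibroblasts. Exposure: 24 h post-dosing. Detection: IP-10 ELISA, with values expressed against DMSO controls and fitted in both directions.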

Read-out in experiment [15]: Urokinase-type plasminogen activator receptor (uPAR), PLAUR (gene 5329)
The experiment in a line: BSK_CASM3C_uPAR: BioMAP Diversity Plus: CASM3C Assay for Urokinase-type plasminogen activator receptor (uPAR) Biomarker Activity (AID 2283054).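 Further: cell-surface uPAR protein level quantified by ELISA.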 The note with it: primary human coronary artery smooth muscle cells; actives raise or lower the signal.

Read-out in experiment [16]: Vascular cell adhesion molecule 1 (VCAM1), VCAM1 (gene 7412)
In words: BSK_CASM3C_VCAM1: BioMAP Diversity Plus: CASM3C Assay for Vascular cell adhesion molecule 1 (VCAM1) Biomarker Activity (AID 2283055).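 Further: VCAM-1 protein level quantified by ELISA on the cells.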 Conditions: primary human coronary artery smooth muscle cells; actives raise or lower the signal.

Read-out in experiment [17]: Collagen III, COL3A1 (gene 1281)
In words: BSK_hDFCGF_CollagenIII: BioMAP Diversity Plus: hDFCGF Assay for Collagen III Biomarker Activity (AID 2283056). Conditions: primary human foreskin fibroblasts; actives raise or lower the signal. A digest of the protocol:
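Response relative to DMSO, fitted in both directions, reflects ELISA-measured collagen III in human primary skin fibroblasts 24 h after compound addition.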

Read-out in experiment [18]: Epidermal growth factor receptor (EGFR), EGFR (gene 1956)
In words: BSK_hDFCGF_EGFR: BioMAP Diversity Plus: hDFCGF Assay for Epidermal growth factor receptor (EGFR) Biomarker Activity (AID 2283057). The note with it: primary human foreskin fibroblasts; actives raise or lower the signal. A digest of the protocol:
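Dosing human primary skin fibroblasts, then measuring surface EGFR by ELISA at 24 h, gives the endpoint; gains and losses relative to DMSO were fitted in both directions.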

Read-out in experiment [19]: Interleukin-8 (IL8), CXCL8 (gene 3576)
The experiment in a line: BSK_hDFCGF_IL8: BioMAP Diversity Plus: hDFCGF Assay for Interleukin-8 (IL8) Biomarker Activity (AID 2283058). The note with it: primary human foreskin fibroblasts; actives raise or lower the signal. In a few lines: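 Fibroblast monolayers (human foreskin, hDFCGF) received test chemical for 24 h before ELISA detection of IL-8; either increases or decreases relative to DMSO count as activity.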

The nature of experiment [20]: BSK_hDFCGF_Proliferation: Cell Proliferation Assessment in the BioMAP Diversity Plus: hDFCGF Assay (AID 2283059).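 Further: curves fitted for both rise and fall of signal versus DMSO baseline.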 Conditions: primary human foreskin fibroblasts. In a few lines:
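Primary human foreskin fibroblasts, sub-confluent; […]; 10% TCA fix, 0.1% SRB stain, A560 total protein. Gain/loss fitted bidirectionally vs DMSO control.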

For orientation: AC50 means the midpoint of the concentration-response curve, whichever way the signal moves. In the case of `O=P(O)(O)OCCC(F)(F)C(F)(F)C(F)(F)C(F)(F)C(F)(F)C(F)(F)F`, the outcome in [1], in experiment [2], in experiment [3], in [4], in experiment [5] and in experiment [6] was inactive. In addition, the outcome in experiment [7], in experiment [8], in experiment [9], in experiment [10], in experiment [11] and in experiment [12] was inactive. For the same compound, the outcome in [13], in experiment [14], in experiment [15], in experiment [16], in [17] and in experiment [18] was inactive. In addition, the outcome in experiment [19] and in experiment [20] was inactive. In addition, the concentration at half-maximal activity (AC50) in [2] is 3.64 µM (active); in experiment [7], 258 nM (active); in experiment [10] it was 457 nM (active); in experiment [14] it was 7.21 µM (active).
Consider `CCCCCCC(C)OC(=O)CCCCC(=O)OC(C)CCCCCC` (stereo not given), for which the outcome in experiment [1], in experiment [2], in [3], in [4], in [5] and in experiment [6] was inactive. The result in experiment [7], in experiment [8], in experiment [9], in [10], in experiment [11] and in [12] was inactive. Moreover, the outcome in [13], in experiment [14], in experiment [15], in experiment [16], in experiment [17] and in experiment [18] was inactive. Further, the outcome in [19] and in [20] was inactive.
For `FC(F)(I)C(F)(F)C(F)(F)C(F)(F)I`, the concentration at half-maximal activity (AC50) in [1] was 45.6 µM (active) and 44.9 µM (active) and 30 µM (active); in [2], 46.5 µM (active) and 43.2 µM (active); in experiment [3] it was 47.5 µM (active) and 48.2 µM (active); in experiment [4], 50.5 µM (active); in experiment [5], 47.5 µM (active) and 50.2 µM (active) and 46.8 µM (active); in experiment [6], 23.6 µM (active) and 43.5 µM (active). The half-maximal activity concentration (AC50) in [7] is 44.4 µM (active) and 46 µM (active) and 46.1 µM (active); in experiment [8], 43.4 µM (active) and 49.7 µM (active) and 43.9 µM (active); in [9], 44.3 µM (active) and 48.1 µM (active) and 46.8 µM (active); in experiment [10], 47.5 µM (active) and 45 µM (active) and 47.6 µM (active); in [11], 43.5 µM (active) and 47.2 µM (active) and 48.7 µM (active); in experiment [13], 30 µM (active) and 40.4 µM (active). Moreover, the half-maximal activity concentration (AC50) in experiment [14] was 47.9 µM (active) and 55.1 µM (active) and 58.4 µM (active); in experiment [15] it was 47.2 µM (active) and 43.9 µM (active) and 54.4 µM (active); in experiment [16], 45.7 µM (active) and 45.6 µM (active) and 47.9 µM (active); in [17] it was 30 µM (active) and 44.1 µM (active) and 39.5 µM (active); in experiment [19], 53.7 µM (active) and 54.7 µM (active) and 56.5 µM (active); in experiment [20], 48.7 µM (active) and 45.5 µM (active) and 43.3 µM (active). In addition, the result in experiment [2], in experiment [3], in experiment [4], in [6], in [12] and in experiment [13] was inactive. Besides, in [18], the result was inactive.
`FC(F)(F)C(F)(F)CNCC(F)(F)C(F)(F)F`: the outcome in [1], in experiment [2], in [3], in [4], in [5] and in experiment [6] was inactive. Besides, the outcome in experiment [7], in experiment [8], in experiment [9], in experiment [10], in experiment [11] and in experiment [12] was inactive. Besides, the result in experiment [13], in [14], in [15], in [16], in experiment [17] and in [18] was inactive. The result in experiment [19] and in experiment [20] was inactive. The concentration at half-maximal activity (AC50) in [18] was 7.57 µM (active).
